Test results from PubChem BioAssay.
Values without a mark were called inactive. Activity calls are given as the source filed them. Unless noted, no stated cut-off is given here; in the data, active means inhibition above about 25%; inactive means the rest.

Columns and labels:
[1] = molecular target: Nuclear receptor coactivator 3 (Homo sapiens) (UniProt Q9Y6Q9); assay: SRC3 coactivator transcriptional activity inhibitors, confirmation, cell-based, luminescence, quadruplicate (AID 588792;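 active means mean inhibition over 43.08%, the solvent-only control mean plus 3 SD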;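 further: 0% = DMSO treated cells and 100% = gossypol at 36 µM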); settings: HEK293 GAL4-SRC3 luciferase reporter, at 3.6 µM, active compounds read high
Sequence of Nuclear receptor coactivator 3 (Homo sapiens) (Q9Y6Q9 whole entry, looked up, the tested form may be a part): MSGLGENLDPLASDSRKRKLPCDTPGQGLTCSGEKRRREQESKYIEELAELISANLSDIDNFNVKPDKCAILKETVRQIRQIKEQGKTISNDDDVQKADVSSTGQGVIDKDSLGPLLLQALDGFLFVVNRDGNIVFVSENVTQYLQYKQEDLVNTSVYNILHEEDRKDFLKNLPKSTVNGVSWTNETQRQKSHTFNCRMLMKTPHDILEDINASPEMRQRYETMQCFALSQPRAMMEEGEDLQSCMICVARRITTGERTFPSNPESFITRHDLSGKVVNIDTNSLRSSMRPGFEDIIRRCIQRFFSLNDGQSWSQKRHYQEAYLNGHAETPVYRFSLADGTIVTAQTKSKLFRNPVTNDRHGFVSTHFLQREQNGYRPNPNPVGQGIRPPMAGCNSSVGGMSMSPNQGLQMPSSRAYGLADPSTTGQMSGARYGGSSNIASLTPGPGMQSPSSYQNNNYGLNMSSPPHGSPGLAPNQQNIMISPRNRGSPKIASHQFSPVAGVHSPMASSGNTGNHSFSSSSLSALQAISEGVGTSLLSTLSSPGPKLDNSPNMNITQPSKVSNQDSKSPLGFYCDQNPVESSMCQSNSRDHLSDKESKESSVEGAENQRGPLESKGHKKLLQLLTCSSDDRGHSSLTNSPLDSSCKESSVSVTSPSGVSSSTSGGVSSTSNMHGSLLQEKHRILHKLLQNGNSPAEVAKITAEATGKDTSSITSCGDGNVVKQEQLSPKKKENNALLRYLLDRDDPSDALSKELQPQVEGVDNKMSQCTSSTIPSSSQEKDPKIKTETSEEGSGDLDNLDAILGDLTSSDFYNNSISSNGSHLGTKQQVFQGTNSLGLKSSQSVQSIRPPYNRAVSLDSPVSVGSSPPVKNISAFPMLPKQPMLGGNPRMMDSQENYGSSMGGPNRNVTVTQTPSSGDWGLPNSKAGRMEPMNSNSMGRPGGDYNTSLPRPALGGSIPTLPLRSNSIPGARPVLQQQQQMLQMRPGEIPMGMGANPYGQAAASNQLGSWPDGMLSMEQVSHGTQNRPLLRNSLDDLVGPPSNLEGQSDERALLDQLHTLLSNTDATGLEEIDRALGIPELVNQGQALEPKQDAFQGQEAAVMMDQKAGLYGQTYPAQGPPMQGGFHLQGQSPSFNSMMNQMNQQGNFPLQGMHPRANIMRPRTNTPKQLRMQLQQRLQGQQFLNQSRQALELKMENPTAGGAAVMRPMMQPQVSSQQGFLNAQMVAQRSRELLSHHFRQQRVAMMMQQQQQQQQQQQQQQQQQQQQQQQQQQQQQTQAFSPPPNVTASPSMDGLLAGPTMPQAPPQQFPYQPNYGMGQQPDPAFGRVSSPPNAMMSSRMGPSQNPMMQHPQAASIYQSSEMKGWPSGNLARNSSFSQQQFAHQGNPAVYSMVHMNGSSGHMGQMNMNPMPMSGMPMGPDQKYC

[2] = system: transactivating tegument protein VP16 (Human herpesvirus 1), Gal4-VP16 luciferase reporter; assay: VP16 transactivation inhibitors, counter-screen for SRC3 inhibitor project, cell-based, luminescence, high throughput (AID 588794; in the data active means inhibition above about 30%); settings: mammalian cells, VP16-driven luciferase reporter luminescence; at 3.6 µM; active compounds read high
[3] = molecular target: Nuclear receptor coactivator 1 (Homo sapiens) (UniProt Q15788); assay: SRC1 coactivator transcriptional activity inhibitors, confirmation, cell-based, luminescence, quadruplicate (AID 588820;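 active means mean inhibition above 46.68%, the untreated control wells mean plus 3 SD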;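 further: 0% = DMSO wells and 100% = gossypol 36 µM treated wells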); settings: HEK293 GAL4-SRC1 luciferase reporter, at 3.6 µM, active compounds read high
Sequence of Nuclear receptor coactivator 1 (Homo sapiens) (Q15788 whole entry, looked up, the tested form may be a part): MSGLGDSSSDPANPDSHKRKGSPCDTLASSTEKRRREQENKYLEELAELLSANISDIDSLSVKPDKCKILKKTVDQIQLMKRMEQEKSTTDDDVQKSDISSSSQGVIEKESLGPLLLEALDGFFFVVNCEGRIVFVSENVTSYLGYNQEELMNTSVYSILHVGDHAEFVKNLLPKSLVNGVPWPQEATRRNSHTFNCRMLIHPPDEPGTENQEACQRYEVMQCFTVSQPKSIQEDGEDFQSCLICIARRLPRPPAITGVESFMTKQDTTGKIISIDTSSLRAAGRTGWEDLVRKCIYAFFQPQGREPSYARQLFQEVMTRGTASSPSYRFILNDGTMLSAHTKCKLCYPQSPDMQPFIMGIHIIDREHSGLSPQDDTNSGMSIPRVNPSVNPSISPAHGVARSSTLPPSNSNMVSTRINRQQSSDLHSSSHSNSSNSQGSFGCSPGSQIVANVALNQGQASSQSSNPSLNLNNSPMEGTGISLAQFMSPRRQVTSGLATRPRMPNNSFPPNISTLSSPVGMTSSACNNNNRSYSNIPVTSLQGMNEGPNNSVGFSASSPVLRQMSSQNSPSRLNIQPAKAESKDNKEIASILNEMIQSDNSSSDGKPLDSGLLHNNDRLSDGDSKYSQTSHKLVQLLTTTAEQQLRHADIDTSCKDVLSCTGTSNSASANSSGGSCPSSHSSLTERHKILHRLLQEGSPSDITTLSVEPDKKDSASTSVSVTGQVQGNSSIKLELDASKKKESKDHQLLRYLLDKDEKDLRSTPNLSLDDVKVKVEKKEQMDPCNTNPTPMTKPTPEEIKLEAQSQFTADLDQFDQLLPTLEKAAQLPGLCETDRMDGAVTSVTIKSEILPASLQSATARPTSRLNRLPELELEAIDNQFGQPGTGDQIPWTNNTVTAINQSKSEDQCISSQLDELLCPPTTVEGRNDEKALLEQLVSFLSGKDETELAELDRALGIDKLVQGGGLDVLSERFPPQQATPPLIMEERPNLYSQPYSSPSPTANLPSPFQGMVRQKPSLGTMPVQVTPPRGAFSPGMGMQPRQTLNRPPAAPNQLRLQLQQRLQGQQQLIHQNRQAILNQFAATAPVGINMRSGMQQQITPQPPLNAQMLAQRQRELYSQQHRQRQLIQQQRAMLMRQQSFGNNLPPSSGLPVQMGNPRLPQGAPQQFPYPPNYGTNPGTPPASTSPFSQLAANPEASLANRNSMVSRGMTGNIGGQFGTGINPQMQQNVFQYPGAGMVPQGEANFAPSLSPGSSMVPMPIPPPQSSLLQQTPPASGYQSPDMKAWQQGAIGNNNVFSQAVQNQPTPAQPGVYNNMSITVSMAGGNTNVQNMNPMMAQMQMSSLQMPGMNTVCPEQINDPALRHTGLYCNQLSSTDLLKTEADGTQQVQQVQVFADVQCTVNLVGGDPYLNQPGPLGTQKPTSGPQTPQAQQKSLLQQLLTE

[4] = VP16 transactivation inhibitors, counter-screen for SRC1 inhibitor project, cell-based, luminescence, high throughput (AID 588824); settings: cell-based VP16 transactivation luciferase luminescence; at 3.6 µM; active compounds read high
[5] = system: transactivating tegument protein VP16 (Human herpesvirus 1); assay: VP16 transactivation reporter inhibitors, counter-screen for SRC2 inhibitor project, cell-based, luminescence, single concentration (AID 652007; in the data active means inhibition above about 36%); settings: cell-based VP16 transactivation luciferase reporter, at 8.9 µM, active compounds read high
[6] = molecular target: Nuclear receptor coactivator 2 (Homo sapiens) (UniProt Q15596); assay: SRC2 coactivator transcriptional activity inhibitors, confirmation, cell-based, luminescence, HEK293, triplicate (AID 652008;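 active means mean inhibition above 46.5%, the solvent-only control mean plus 3 SD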;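 further: 0% = DMSO-treated cells and 100% = Gossypol at 36 µM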); settings: HEK293 GAL4-SRC2 luciferase reporter, at 8.9 µM, active compounds read high
Sequence of Nuclear receptor coactivator 2 (Homo sapiens) (Q15596 whole entry, looked up, the tested form may be a part): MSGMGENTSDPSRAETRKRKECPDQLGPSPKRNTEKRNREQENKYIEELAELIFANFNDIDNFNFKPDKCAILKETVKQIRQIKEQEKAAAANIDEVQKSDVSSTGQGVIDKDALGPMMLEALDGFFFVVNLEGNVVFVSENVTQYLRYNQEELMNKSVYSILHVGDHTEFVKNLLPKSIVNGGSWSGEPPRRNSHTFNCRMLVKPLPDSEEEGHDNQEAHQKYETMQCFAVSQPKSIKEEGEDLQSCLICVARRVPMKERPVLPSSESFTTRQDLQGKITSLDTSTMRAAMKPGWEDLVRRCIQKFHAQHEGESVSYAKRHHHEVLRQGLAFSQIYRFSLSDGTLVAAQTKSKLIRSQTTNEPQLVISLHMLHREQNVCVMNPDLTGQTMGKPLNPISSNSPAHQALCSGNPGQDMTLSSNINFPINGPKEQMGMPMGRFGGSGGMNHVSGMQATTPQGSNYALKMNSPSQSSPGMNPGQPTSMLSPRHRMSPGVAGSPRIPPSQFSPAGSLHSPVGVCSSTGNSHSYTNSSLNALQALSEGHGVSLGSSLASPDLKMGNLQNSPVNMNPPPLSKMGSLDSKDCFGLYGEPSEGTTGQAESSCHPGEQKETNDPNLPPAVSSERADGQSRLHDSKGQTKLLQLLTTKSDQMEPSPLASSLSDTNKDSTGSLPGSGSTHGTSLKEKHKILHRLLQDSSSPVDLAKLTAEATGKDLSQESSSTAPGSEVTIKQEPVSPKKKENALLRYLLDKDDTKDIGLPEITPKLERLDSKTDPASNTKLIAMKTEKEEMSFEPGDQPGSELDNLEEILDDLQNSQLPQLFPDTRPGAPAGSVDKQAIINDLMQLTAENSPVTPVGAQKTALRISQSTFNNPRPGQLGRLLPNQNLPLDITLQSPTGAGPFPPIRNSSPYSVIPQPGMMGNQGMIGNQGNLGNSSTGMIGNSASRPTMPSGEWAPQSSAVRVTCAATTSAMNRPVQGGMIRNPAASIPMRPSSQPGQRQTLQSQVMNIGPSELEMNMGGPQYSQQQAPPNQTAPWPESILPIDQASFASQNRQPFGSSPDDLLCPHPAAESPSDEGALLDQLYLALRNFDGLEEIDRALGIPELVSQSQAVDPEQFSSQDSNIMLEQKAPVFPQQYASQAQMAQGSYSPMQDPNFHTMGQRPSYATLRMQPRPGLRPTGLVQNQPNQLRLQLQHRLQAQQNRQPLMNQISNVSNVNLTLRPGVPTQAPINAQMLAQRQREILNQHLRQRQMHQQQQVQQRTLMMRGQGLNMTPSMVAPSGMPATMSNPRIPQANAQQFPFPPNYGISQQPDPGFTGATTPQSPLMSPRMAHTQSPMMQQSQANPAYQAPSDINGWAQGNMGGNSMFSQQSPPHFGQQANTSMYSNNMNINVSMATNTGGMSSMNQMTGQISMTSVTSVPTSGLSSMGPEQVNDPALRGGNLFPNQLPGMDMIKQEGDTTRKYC

Row | SMILES | inhibition [1] | inhibition [2] | inhibition [3] | inhibition [4] | inhibition [5] | inhibition [6]
1 | CN(C)c1ccc(/C=C/c2nc3ccccc3s2)cc1 | 30.4% | 28.4% | 18.7% | 12.9% | 77.1% (active) | 84% (active)
2 | CC(=O)Nc1nc(-c2ccc3c(c2)CC(C)N3C(=O)C2CC2)c(C)s1 (configuration not stated) | 72.6% (active) | 58.6% (active) | 50.6% (active) | 62.7% (active) | -4.55% | 41.8%
3 | c1cc(-c2nnc3sc(C4CCCCC4)nn23)ccn1 | 62.6% (active) | 37.2% (active) | 58.2% (active) | 51% (active) | 0.17% | 35.7%
4 | CC(C)(C)C(=O)Nc1ccc(N=Nc2ccccc2)cc1 | 69.1% (active) | 28.6% | -19.6% | -23.9% | 54.7% (active) | 66% (active)
5 | C=CC[n+]1c(-c2ccc(C)cc2)csc1Nc1ccc(NC(C)=O)cc1 | 29.6% | -12.8% | 4.13% | -3.13% | 62.2% (active) | 86.8% (active)
6 | O=c1c2ccccc2cnn1-c1nc2ccccc2[nH]1 | 57.4% (active) | 50.6% (active) | 22.3% | 41.9% (active) | 76.6% (active) | 84.9% (active)
7 | C=CCn1c(C)cc(C2=NNC(=NC(C)(C)C)SC2)c1C | 28.8% | 33.7% (active) | -25.9% | -16.9% | 17.8% | 63% (active)
8 | CCOc1cc(/C=C2\COc3ccccc3C2=O)cc(Br)c1OCC(=O)N(C)C | 61.1% (active) | 35.8% (active) | 22.3% | 39.2% (active) | 44.5% (active) | 34%
9 | O=C(Nc1ccc(C(=O)N2CCOCC2)cc1)Nc1cccc(C(F)(F)F)c1 | 66.9% (active) | 43.2% (active) | 64.3% (active) | 38.8% (active) | -0.39% | 36.4%
10 | COc1ccc(C(=O)CN2C(=O)c3ccccc3S2(=O)=O)cc1 | 57.4% (active) | 57.1% (active) | -21.8% | 55.6% (active) | 72.1% (active) | 78.4% (active)
11 | N#CC(C#N)c1ccnc2ccccc12 | 66.9% (active) | 40.6% (active) | 64.1% (active) | 38.3% (active) | 4.65% | 36.4%
12 | COc1ccc(-n2c(C)c([N+](=O)[O-])c3ccc(O)c(CN4CCCCC4)c32)cc1 | 47.4% (active) | 30.5% (active) | 54.9% (active) | 39.5% (active) | 4.57% | 48.4% (active)
13 | CCCN1C=CC(=C2C(=O)c3ccccc3C2=O)C=C1 | 65.4% (active) | 51.3% (active) | -14.4% | 38% (active) | 80.3% (active) | 91.3% (active)
14 | Cc1ccc2nc(C(F)(F)F)c(C#N)c(N)c2c1 | 48.2% (active) | 9.27% | 27.6% | 2.5% | 1.92% | 50.1% (active)
15 | c1ccc(CCc2nn3c(-c4ccncc4)nnc3s2)cc1 | 68.4% (active) | 47.2% (active) | 57.3% (active) | 41.1% (active) | 1.28% | 50.8% (active)
16 | CCOC(=O)c1cccc2c1-c1ccccc1/C2=N/O | 39.8% | 23.7% | 46.5% | 23.2% | -10.8% | 24.9%
17 | COc1ccc(-c2[nH]ncc2-c2ccc3c(c2)OCCO3)c(O)c1 | 74.4% (active) | 58.3% (active) | 72% (active) | 59.5% (active) | 11.7% | 47.5% (active)
